PAFAH2 inh: PAFAH2 enzyme inhibitors, primary screen, biochemical, fluorescence polarization, human. Platelet-activating factor acetylhydrolase 2, cytoplasmic (Homo sapiens), Q99487. recombinant PAFAH2, FP-rhodamine activity probe. inhibition, % at 3.39 µM. hit rate 0.99% among 340,000. AID 492956, 2010;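 active = inhibition above the mean over all tested compounds plus 3 SD, cut at about 30% in these data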;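 note: inhibitors block probe labeling of enzyme so polarization drops; 0% = enzyme with DMSO and 100% = wells lacking PAFAH2 protein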
PAFAH1B2 inh: PAFAH1B2 enzyme inhibitors, primary screen, biochemical, fluorescence polarization, human | Platelet-activating factor acetylhydrolase IB subunit alpha2 (Homo sapiens), P68402 | recombinant PAFAH1B2, FP-rhodamine activity probe | inhibition, % at 3.39 µM | hit rate 1.2% among 340,000 | AID 492953, 2010;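 active = inhibition above the mean of all tested compounds plus 3 SD, cut at about 24% in these data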;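 note: 0% = enzyme with DMSO and 100% = wells lacking PAFAH1B2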
rCAG binder: binders of r(CAG) RNA repeats, primary screen, biochemical, fluorescence; r(CAG) RNA repeat, TO-PRO-1 dye displacement fluorescence; inhibition, % at 3 µM; hit rate 1.3% among 370,000;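 active = inhibition above the plate cutoff, the mean of all test compounds on that plate plus 3 SD, cut at about 35% in these data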;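 note: 0% = DMSO alone and 100% = 100 µM mitoxantrone as full dye displacement; higher means more dye released from RNA so lower well fluorescence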
PAFAH1B3 FP inh: PAFAH1B3 enzyme inhibitors, primary screen, biochemical, fluorescence polarization, human. AID 492972, 2010. hit rate 0.28% among 340,000. recombinant PAFAH1B3, FP-rhodamine probe. inhibition, % at 3.39 µM. Platelet-activating factor acetylhydrolase IB subunit alpha1 (Homo sapiens), Q15102;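 active = inhibition above the screen-wide average of all tested compounds plus 3 SD, cut at about 25% in these data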;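 note: 0% = enzyme with DMSO only and 100% = wells lacking PAFAH1B3 protein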
Target sequence (Q15102 whole entry, looked up): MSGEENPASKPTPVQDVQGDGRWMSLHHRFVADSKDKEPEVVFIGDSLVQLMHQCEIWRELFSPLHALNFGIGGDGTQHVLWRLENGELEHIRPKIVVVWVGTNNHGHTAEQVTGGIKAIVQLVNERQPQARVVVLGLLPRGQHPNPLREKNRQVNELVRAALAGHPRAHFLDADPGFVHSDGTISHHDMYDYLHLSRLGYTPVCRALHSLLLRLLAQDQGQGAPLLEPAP
EBNA-1 inh: EBNA-1 DNA-binding inhibitors, primary screen, biochemical, fluorescence polarization; hit rate 0.34% among 300,000; inhibition, % at 14.8 µM; in the data active = inhibition above about 28%
ZTA DNA inh: blocks Epstein-Barr virus ZTA, an EBNA-1 counter-screen; ZTA-DNA binding, fluorescence polarization; hit rate 0.15% among 320,000; inhibition, % at 11 µM; AID 2234; P03206; in the data active = inhibition above about 33%
PAFAH2 confirm: PAFAH2 enzyme inhibitors, confirmation, biochemical, fluorescence polarization, human; shares compounds with PAFAH2 inh; recombinant PAFAH2, FP-rhodamine activity probe; inhibition, % at 3.39 µM; hit rate 65% among 2,300; AID 493030, 2011;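 active = mean inhibition over three repeats above a set limit taken from the earlier primary screen, cut at about 30% in these data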;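 note: inhibitor blocks binding of rhodamine activity probe so polarization falls; 0% = enzyme with DMSO and 100% = wells lacking PAFAH2 protein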
* marks the source's active call; other numbers are inactive results; nt = no result given. An excerpt weighted towards active compounds, which were near 2.9% of everything screened.

SMILES	PAFAH2 inh	PAFAH1B2 inh	rCAG binder	PAFAH1B3 FP inh	EBNA-1 inh	ZTA DNA inh	PAFAH2 confirm
CN(Cc1ccccc1F)C(=O)C1C2C=CC3(CN(Cc4ccccc4)C(=O)C13)O2 (stereo not drawn)	nt	nt	0	nt	nt	nt	nt
Cc1ccc(C(=O)OCC(=O)NC(C)C)cc1S(=O)(=O)N1CCOCC1	32*	1	-3	1	-2	-13	23
Cc1ccc(C(=O)OCC(=O)NC2CCCC2)cc1	82*	5	-4	0	0	-4	76*
CCNS(=O)(=O)c1ccc(NC(=O)Nc2ccccc2OC)cc1	0	5	6	1	-6	-8	nt
Cc1ccc(C(=O)C(C)Sc2nnc(N)s2)cc1 (stereo not drawn)	3	1	-1	4	7	-1	nt
Cc1cccc(Cn2cc(COC(=O)NCCc3c[nH]c4ccccc34)nn2)c1	nt	nt	5	nt	nt	nt	nt
O=C(COC(=O)/C=C/c1ccccc1)NCC1CCCO1 (stereo not drawn)	37*	3	-4	-1	3	4	23
N#Cc1c(C(F)(F)F)cc(-c2ccc(F)cc2)[nH]c1=O	1	1	4	2	17	24	nt
C#CCOCCOCCOCCNc1nc(N2CCN(C(=O)CCCCCCCCCCNC(=O)Cn3cc(C[C@@H](C)O)nn3)CC2)nc(N2CCN(C(=O)CCCCCCCCCCNC(=O)[C@@H]([C@H](C)CC)n3cc(CCCCCN)nn3)CC2)n1	-12	4	nt	14	-1	-7	nt
O=C(COC(=O)c1ccc(F)cc1)NCC1CCCCC1	77*	1	-1	3	nt	nt	60*
O=C(CSc1nnc(-c2ccncc2)n1-c1ccccc1)Nc1ccc2c(c1)OCCO2	nt	nt	0	nt	nt	nt	nt
O=C(O)c1ccc(/C=N/NC(=O)c2ccc(NS(=O)(=O)c3cccs3)cc2)cc1	-3	-2	6	11	-3	-11	nt

Screening data from PubChem.
